Compound activity from PubChem.
Rows were chosen to be rich in hits. Some 3.8% of all compounds tested hit in one or more screens of this group.
FGF22 binding: FGF22 (human) thermal shift binding | Q9HCT0 | recombinant FGF22 thermal shift, SYPRO orange fluorescence; percent of sucrose octasulfate shift, DMSO zero | activity (Tm shift, normalised), % at 9.99 µM | 1.5% of 340,000 active | AID 651658;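 active = mean Tm shift, scaled 0 neutral to 100 positive control, at about 1.3% or above, every replicate too, limit read from the data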
Target sequence (Q9HCT0 whole entry, looked up): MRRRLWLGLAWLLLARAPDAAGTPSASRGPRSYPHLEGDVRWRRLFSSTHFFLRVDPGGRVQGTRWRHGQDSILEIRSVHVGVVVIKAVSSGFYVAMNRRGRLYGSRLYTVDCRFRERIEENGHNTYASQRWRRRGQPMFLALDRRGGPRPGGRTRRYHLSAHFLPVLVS
ADAM10 inh: inhibits human ADAM10 | O14672 | recombinant ADAM10, EDANS/DABCYL FRET peptide cleavage, 3 h | inhibition, % at 7 µM | 0.62% of 370,000 active;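 active = inhibition above a per-campaign cutoff equal to the mean of compounds falling between control-based bounds plus 3 SD, cut at about 20% in these data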;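 also: 0% = DMSO wells while the 100% control is not disclosed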
ADAM17 inh: ADAM17 inhibition, QFRET primary screen; recombinant ADAM17, EDANS/DABCYL FRET peptide cleavage; inhibition, % at 6.95 µM; 0.83% of 370,000 active;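 active = inhibition above the mean of compounds lying between control limits plus 3 SD, set per campaign, cut at about 8.5% in these data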;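 also: 0% = DMSO-only wells as the low control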
proKLK7 act: activators of human kallikrein-7 zymogen; purified proKLK7, EDANS-DABCYL substrate fluorescence; 100% is mature enzyme control, 0% vehicle; P49862; 0.9% of 370,000 active; activation, % at 7 µM;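 active = activation above the mean of all tested compounds plus 3 SD, computed per campaign excluding outliers beyond control limits, cut at about 13% in these data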
Target sequence (P49862 whole entry, looked up): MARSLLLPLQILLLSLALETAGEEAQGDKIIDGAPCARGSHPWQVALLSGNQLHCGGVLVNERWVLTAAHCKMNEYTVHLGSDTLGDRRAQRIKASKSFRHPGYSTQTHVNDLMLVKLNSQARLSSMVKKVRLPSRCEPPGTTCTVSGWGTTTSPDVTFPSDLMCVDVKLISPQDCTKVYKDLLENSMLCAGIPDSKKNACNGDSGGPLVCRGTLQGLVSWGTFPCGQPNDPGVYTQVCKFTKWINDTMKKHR
Ecoli rRNA inh: selective bacterial rRNA inhibition in E. coli; GFP signal change (wild-type ribosome), % (no concentration beside the values); E. coli WT GFP vs humanized-ribosome RFP mutants, fluorescence, 24 h; stronger effect = lower value; DMSO median 0, no signal -100; 1.6% of 350,000 active;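 active = significant combined selectivity score with lowered wild-type GFP, culture density cut under 30%, mutant RFP and density less affected; inactive = any of these conditions unmet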
* hit, by the source's call; i = inactive; / = not tested or not shown.

SMILES | FGF22 binding | ADAM10 inh | ADAM17 inh | proKLK7 act | Ecoli rRNA inh
COc1ccc(S(=O)(=O)CCC(=O)N2CCN(c3ccccc3F)CC2)cc1 | 44* | 1 | -5 | 1 | 1
CSc1nsc(SCC(=O)Nc2ccccc2C(=O)O)n1 | 1.5* | 0 | -6 | 0 | 1
CCC(=O)N[C@H]1CC[C@@H](CCn2cc(CN(C)C)nn2)O[C@@H]1CO | 0 | / | / | / | 2
CCN1/C(=C2\C(=O)N(c3ccccc3)N=C2C)C=Cc2cc(C)ccc21 | 43* | 2 | 1 | 1 | -1
CCOc1ccc(OCc2cccc(C(=O)O)c2)cc1 | 0 | -2 | -1 | -1 | -24*
Cc1cccc(N2C(=O)C(O)=C(C(=O)c3cccs3)C2c2ccc(C(C)C)cc2)n1 (centres undefined) | 0 | 5 | -1 | 0 | -23*
COc1ccc2c3c(n(C)c2c1)[C@@H](CO)N(C(=O)c1cccnc1)CC31CN(C)C1 | / | / | / | / | 4
Cc1cccc(NC(=O)COn2nnc3ccc(S(C)(=O)=O)cc32)c1 | 43* | -9 | -6 | 0 | -15
O=C(C[C@H]1C[C@@H]2c3cc(NC(=O)c4cccnc4)ccc3O[C@@H]2[C@@H](CO)O1)NC1CCCC1 | / | / | / | / | 0
Cc1ccc(COc2ccc(/C=N/O)cc2)cc1 | 0 | 10 | -1 | 0 | -16*
Clc1ccc(-c2nc(NCCCN3CCOCC3)c3ccccc3n2)cc1 | 0 | 1 | -1 | 0 | -17*
C[C@H](CO)N1C[C@H](C)[C@H](CN(C)C(=O)C2CCOCC2)Oc2ncc(Br)cc2C1=O | 0 | / | / | / | 4
CCOCC(=O)Nc1cc(S(=O)(=O)N2CCOCC2)ccc1N1CCCCC1 | 43 | 13 | 2 | 0 | /
O=C1OC(c2ccccc2)Cc2cc(C(=O)N3CCN(c4ccc(F)cc4)CC3)ccc21 (centres undefined) | 0 | -4 | -2 | 0 | -29*
COc1ccc(C(=O)Nc2cc(C)on2)cc1[N+](=O)[O-] | 43* | 3 | -3 | 0 | 17
C=C(C)Cn1c2ccc(NC(=S)NCc3ccccc3F)cc2c(=O)n1C | 0 | i | -350 | -1 | -23*
C[C@H](NC(=O)C[C@H]1C=C[C@H](NC(=O)Cc2ccccn2)[C@@H](CO)O1)c1ccccc1 | 0 | / | / | / | 2
COc1ccc(C(=O)NCc2nnc(SCC(=O)N3CCC(C)CC3)o2)cc1 | 44* | 0 | -1 | -1 | 4
C=CCOc1ccc(/C=C2\SC(=S)N(C(C(=O)O)c3ccccc3)C2=O)cc1 (centres undefined) | 0 | 1 | -2 | 0 | -42*
Cc1noc2ncnc(Oc3ccccc3)c12 | / | -5 | -3 | 0 | /
C=C(C)C(=O)N1CC2(CC(c3cccc(NC(=O)c4ccccc4)c3)=NO2)C[C@@H]1C(N)=O (some centres undefined) | 44* | -9 | -5 | 1 | 6
C[C@@H]1CN([C@@H](C)CO)S(=O)(=O)c2ccc(-c3ccc(C(=O)N(C)C)cc3)cc2O[C@H]1CN(C)C(=O)C1CC1 | / | / | / | / | -6
C[C@@H]1CCCCO[C@@H](CN(C)C(=O)CCC(F)(F)F)[C@H](C)CN([C@@H](C)CO)C(=O)c2cc(NS(=O)(=O)c3ccccc3)ccc2O1 | 0 | / | / | / | -3
COCC(=O)N1[C@H](CO)[C@@H](c2ccccc2)C12CN(C(=O)Cc1ccccn1)C2 | 0 | / | / | / | 12
Cc1ccc(S(=O)(=O)N2[C@@H](c3ccc(Cl)cc3)C(C(=O)O)=CC[C@H]2c2cccc(C)c2)cc1 | 0 | -1 | -2 | 1 | -22*
SMILES | FGF22 binding | ADAM10 inh | ADAM17 inh | proKLK7 act | Ecoli rRNA inh
O=C(c1ccc(S(=O)(=O)NCc2ccco2)cc1)N1CCN(Cc2ccccc2)CC1 | 44* | 1 | 2 | 1 | 4
O=C(CCN1CCCCC1)N[C@@H]1CC[C@@H](CCn2cc(-c3ccccc3)nn2)O[C@H]1CO | 0 | / | / | / | 1
O=C(NNC(=O)c1cccc(S(=O)(=O)N2CCc3ccccc32)c1)c1ccccc1 | 0 | 7 | -1 | 0 | -26*
CCCN=C1CC(C)(C)CC(=O)/C1=C(/O)CCC | 0 | 1 | -1 | 0 | 10
Cn1c(SCc2cccc(Cl)c2)nc(C(F)(F)F)cc1=O | 0 | 4 | 1 | 1 | -3
CCOC(=O)C1(Cc2cccc(Cl)c2)CCCN(C(=O)C2CC2)C1 (centres undefined) | 43* | -1 | -1 | -2 | -40
NNC(=O)c1csc(Cc2c(Cl)sc3ccc(Cl)cc23)n1 | 0 | -8 | -1 | 0 | -31*
Cc1ccc(C2NC(=O)c3[nH]nc(-c4ccccc4)c32)cc1 (centres undefined) | 0 | 2 | 0 | 0 | -19*
O=C(Nc1ccc(N2CCCCC2)cc1)c1ccccc1 | / | 0 | -3 | 0 | /
Cc1ccc(S(=O)(=O)N2CCN(CC(=O)N/N=C\c3ccc(Cl)c([N+](=O)[O-])c3)CC2)cc1 | / | 2 | 4 | 0 | /
Cc1ccc2occ(-c3nn[nH]n3)c(=O)c2c1 | -1 | -1 | -1 | -1 | -13
CCc1nc(Nc2ccccc2)c2nnn(Cc3ccccc3)c2n1 | 0 | -1 | -3 | -2 | -30*
COc1ccc(N(C(=O)c2cnsn2)C(C(=O)NC2CCCCC2)c2ccncc2)cc1 (centres undefined) | 43* | -3 | 3 | 0 | 8
COc1cccc(/C=N/NC(=O)C(=O)N2CCCCCC2)c1OC | 0 | 4 | -1 | 1 | 14
Cc1c(C(=O)NCCSCc2cccc(C(F)(F)F)c2)cnn1-c1ccc(F)cc1 | 0 | 14 | 1 | 1 | -37*
Cc1cccc(N2C(=O)SC(N(C)c3ccccc3)C2=O)c1 (centres undefined) | / | 7 | -4 | 0 | /
O=C(Nc1ccc(Cl)c(Cl)c1)Nc1ccccc1NS(=O)(=O)c1cccs1 | 1.7* | 7 | 2 | 0 | -60
Cc1[nH]n(-c2nc(-c3ccc(Cl)cc3)cs2)c(=O)c1N=Nc1ccc(O)cc1 | 43* | 1 | 1 | 0 | -5
O=C(O)c1cc([N+](=O)[O-])ccc1NCCc1ccccc1 | 0 | -1 | 0 | -1 | -42*
CC(NC(=O)OCc1ccccc1)C(=O)Oc1cc2oc(=O)cc(-c3ccccc3)c2cc1Cl (centres undefined) | 0 | -305 | -90 | 24* | /
COCC#Cc1ccc(CC[C@H]2O[C@H]3CC[C@H](CO)O[C@H]3C[C@H]2NC(=O)Nc2c(C)noc2C)cc1 | 0 | / | / | / | /
COc1ccc(NC(=O)N(C)C[C@@H]2OCCCC[C@H](C)Oc3ccc(NC(=O)Nc4ccc(C(F)(F)F)cc4)cc3C(=O)N([C@@H](C)CO)C[C@H]2C)cc1 | 0 | / | / | / | -1
O=C(NN1CCOCC1)c1cc(-c2ccncc2)nc2ccccc12 | 0 | 5 | -2 | 0 | 13
COc1ccc(NC(=O)N(C)C[C@@H]2Oc3ccc(NC(=O)c4ccncc4)cc3C(=O)N([C@H](C)CO)C[C@H]2C)cc1 | 0 | / | / | / | 4
COc1ccccc1N1CCN(S(=O)(=O)c2cn(C)c(=O)n(C)c2=O)CC1 | 0 | -12 | -3 | -1 | 5
CC1CCN(CC(=O)c2cccs2)CC1 | 44* | -3 | 2 | 0 | 9
Oc1ccc(/C=N/Nc2nc(-c3ccc(Cl)cc3)cc(C(F)(F)F)n2)cc1 | 0 | 17 | 8 | -1 | -23*
CCn1c(-c2cc(-c3cccc(OC)c3)nc3ccccc23)n[nH]c1=S | 0 | -9 | -3 | 2 | -44*
